# Results taken from PubChem BioAssay AID1159580 (chemical genetic matrix, 2015).
# In all, about 5,500 compounds went through this assay and about 2,000 (36%) were called active. Roughly 18% stayed inconclusive and do not appear here. This is one part of the list. A number with no mark means an inactive call. Cut-off read from the data, not from the text of the source: active = normalized growth mostly below about 0.91 (no sharp cut-off); inconclusive = no clear call, values can overlap the other calls; inactive = mostly above about 0.92.
# Experiment: chemical genetic growth profiling, strain panel (AID 1159580);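 note: tested at 20 µM; growth read once vehicle control cultures reached saturation at 30 °C; 1 = growth at the plate median or of vehicle wells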
# Conditions: growth OD
compound,measurement,setting,value
CN(C)CC/C=C1\c2ccccc2Sc2ccc(Cl)cc21,normalized growth,"S. cerevisiae deletion strains, locus YJR043C, strain POL32, stronger effect = lower value",1.03
same,normalized growth,"S. cerevisiae deletion strains, locus YJR066W, strain TOR1, stronger effect = lower value",0.815 (active)
same,normalized growth,"S. cerevisiae deletion strains, locus YJR075W, strain HOC1, stronger effect = lower value",0.884
same,normalized growth,"S. cerevisiae deletion strains, locus YKL009W, strain mrt4, stronger effect = lower value",0.989
same,normalized growth,"S. cerevisiae deletion strains, locus YKL068W, stronger effect = lower value",1.01
same,normalized growth,"S. cerevisiae deletion strains, locus YKL085W, strain MDH1 (second series), stronger effect = lower value",1.03
same,normalized growth,"S. cerevisiae deletion strains, locus YKL085W, strain MDH1, stronger effect = lower value",1.03
same,normalized growth,"S. cerevisiae deletion strains, locus YKL160W, strain elf1, stronger effect = lower value",0.867 (active)
same,normalized growth,"S. cerevisiae deletion strains, locus YKL190W, strain CNB1, stronger effect = lower value",0.982
same,normalized growth,"S. cerevisiae deletion strains, locus YKR026C, strain gcn3, stronger effect = lower value",0.992
same,normalized growth,"S. cerevisiae deletion strains, locus YKR091W, strain srl3, stronger effect = lower value",0.987
same,normalized growth,"S. cerevisiae deletion strains, locus YLL001W, strain dnm1, stronger effect = lower value",0.904
same,normalized growth,"S. cerevisiae deletion strains, locus YLL026W, stronger effect = lower value",0.981
same,normalized growth,"S. cerevisiae deletion strains, locus YLL041C, strain sdh2, stronger effect = lower value",0.993
same,normalized growth,"S. cerevisiae deletion strains, locus YLR027C, strain aat2, stronger effect = lower value",0.881 (active)
same,normalized growth,"S. cerevisiae deletion strains, locus YLR039C, strain RIC1, stronger effect = lower value",1.5 [resistant] (active)
same,normalized growth,"S. cerevisiae deletion strains, locus YLR058C, strain SHM2, stronger effect = lower value",0.933
same,normalized growth,"S. cerevisiae deletion strains, locus YLR102C, strain apc9, stronger effect = lower value",1.02
same,normalized growth,"S. cerevisiae deletion strains, locus YLR113W, strain HOG1, stronger effect = lower value",0.915
same,normalized growth,"S. cerevisiae deletion strains, locus YLR221C, strain rsa3, stronger effect = lower value",0.947
same,normalized growth,"S. cerevisiae deletion strains, locus YLR258W, strain gsy2, stronger effect = lower value",0.894 (active)
same,normalized growth,"S. cerevisiae deletion strains, locus YLR262C, strain YPT6 (second series), stronger effect = lower value",1.1
same,normalized growth,"S. cerevisiae deletion strains, locus YLR262C, strain YPT6, stronger effect = lower value",1.62 [resistant] (active)
same,normalized growth,"S. cerevisiae deletion strains, locus YLR268W, strain sec22, stronger effect = lower value",1.01
same,normalized growth,"S. cerevisiae deletion strains, locus YLR320W, strain mms22, stronger effect = lower value",0.951
same,normalized growth,"S. cerevisiae deletion strains, locus YLR330W, strain CHS5, stronger effect = lower value",0.999
same,normalized growth,"S. cerevisiae deletion strains, locus YLR342W, strain FKS1 (second series), stronger effect = lower value",0.667 (active)
same,normalized growth,"S. cerevisiae deletion strains, locus YLR342W, strain FKS1, stronger effect = lower value",0.724 (active)
same,normalized growth,"S. cerevisiae deletion strains, locus YLR357W, strain rsc2, stronger effect = lower value",0.935
same,normalized growth,"S. cerevisiae deletion strains, locus YLR370C, strain arc18, stronger effect = lower value",0.749 (active)
same,normalized growth,"S. cerevisiae deletion strains, locus YLR371W, strain rom2, stronger effect = lower value",1.01
same,normalized growth,"S. cerevisiae deletion strains, locus YLR384C, strain iki3, stronger effect = lower value",0.987
same,normalized growth,"S. cerevisiae deletion strains, locus YLR418C, strain cdc73, stronger effect = lower value",0.661 (active)
same,normalized growth,"S. cerevisiae deletion strains, locus YML016C, strain PPZ1, stronger effect = lower value",0.994
same,normalized growth,"S. cerevisiae deletion strains, locus YML032C, strain rad52, stronger effect = lower value",0.947
same,normalized growth,"S. cerevisiae deletion strains, locus YML120C, strain ndi1, stronger effect = lower value",0.998
same,normalized growth,"S. cerevisiae deletion strains, locus YML124C, strain tub3, stronger effect = lower value",1.02
same,normalized growth,"S. cerevisiae deletion strains, locus YMR058W, strain fet3, stronger effect = lower value",0.775 (active)
same,normalized growth,"S. cerevisiae deletion strains, locus YMR078C, strain ctf18, stronger effect = lower value",1.02
same,normalized growth,"S. cerevisiae deletion strains, locus YMR125W, strain sto1, stronger effect = lower value",0.923
same,normalized growth,"S. cerevisiae deletion strains, locus YMR129W, stronger effect = lower value",1
same,normalized growth,"S. cerevisiae deletion strains, locus YMR205C, strain PFK2, stronger effect = lower value",0.921
same,normalized growth,"S. cerevisiae deletion strains, locus YMR223W, strain ubp8, stronger effect = lower value",0.935
same,normalized growth,"S. cerevisiae deletion strains, locus YMR231W, strain pep5, stronger effect = lower value",0.0779 (active)
same,normalized growth,"S. cerevisiae deletion strains, locus YMR307W, strain GAS1, stronger effect = lower value",0.903
same,normalized growth,"S. cerevisiae deletion strains, locus YNL067W, strain RPL9B, stronger effect = lower value",0.929
same,normalized growth,"S. cerevisiae deletion strains, locus YNL071W, strain lat1, stronger effect = lower value",0.934
same,normalized growth,"S. cerevisiae deletion strains, locus YNL183C, strain NPR1, stronger effect = lower value",0.872
same,normalized growth,"S. cerevisiae deletion strains, locus YNL209W, strain ssb2, stronger effect = lower value",0.665 (active)
same,normalized growth,"S. cerevisiae deletion strains, locus YNL233W, strain BNI4, stronger effect = lower value",0.891
same,normalized growth,"S. cerevisiae deletion strains, locus YNL248C, strain rpa49, stronger effect = lower value",0.917
same,normalized growth,"S. cerevisiae deletion strains, locus YNL250W, strain rad50, stronger effect = lower value",1.03
same,normalized growth,"S. cerevisiae deletion strains, locus YNL271C, strain bni1, stronger effect = lower value",1.01
same,normalized growth,"S. cerevisiae deletion strains, locus YNL298W, strain CLA4, stronger effect = lower value",1
same,normalized growth,"S. cerevisiae deletion strains, locus YNL307C, strain MCK1, stronger effect = lower value",0.999
same,normalized growth,"S. cerevisiae deletion strains, locus YNL322C, strain KRE1 (second series), stronger effect = lower value",1.03
same,normalized growth,"S. cerevisiae deletion strains, locus YNR049C, strain mso1, stronger effect = lower value",0.996
same,normalized growth,"S. cerevisiae deletion strains, locus YNR052C, strain pop2, stronger effect = lower value",0.964
same,normalized growth,"S. cerevisiae deletion strains, locus YOL006C, strain TOP1, stronger effect = lower value",0.42 (active)
same,normalized growth,"S. cerevisiae deletion strains, locus YOL012C, strain htz1",1.87
same,normalized growth,"S. cerevisiae deletion strains, locus YOL147C, strain pex11, stronger effect = lower value",1.02
same,normalized growth,"S. cerevisiae deletion strains, locus YOR001W, strain rrp6, stronger effect = lower value",0.935
same,normalized growth,"S. cerevisiae deletion strains, locus YOR061W, strain CKA2, stronger effect = lower value",0.941
same,normalized growth,"S. cerevisiae deletion strains, locus YOR069W, strain VPS5, stronger effect = lower value",1
same,normalized growth,"S. cerevisiae deletion strains, locus YOR070C, strain gyp1, stronger effect = lower value",0.804 (active)
same,normalized growth,"S. cerevisiae deletion strains, locus YOR080W, strain dia2, stronger effect = lower value",0.975
same,normalized growth,"S. cerevisiae deletion strains, locus YOR083W, strain WHI5, stronger effect = lower value",0.735 (active)
same,normalized growth,"S. cerevisiae deletion strains, locus YOR106W, strain vam3, stronger effect = lower value",0.393 (active)
same,normalized growth,"S. cerevisiae deletion strains, locus YOR136W, strain idh2, stronger effect = lower value",1.02
same,normalized growth,"S. cerevisiae deletion strains, locus YOR144C, strain elg1, stronger effect = lower value",1.01
same,normalized growth,"S. cerevisiae deletion strains, locus YOR184W, strain ser1, stronger effect = lower value",1.06
same,normalized growth,"S. cerevisiae deletion strains, locus YOR231W, strain MKK1, stronger effect = lower value",0.869
same,normalized growth,"S. cerevisiae deletion strains, locus YOR265W, strain rbl2, stronger effect = lower value",0.974
same,normalized growth,"S. cerevisiae deletion strains, locus YOR270C, strain vph1, stronger effect = lower value",0.41 (active)
same,normalized growth,"S. cerevisiae deletion strains, locus YOR290C, strain snf2, stronger effect = lower value",0.818 (active)
same,normalized growth,"S. cerevisiae deletion strains, locus YOR316C, strain cot1, stronger effect = lower value",1.02
same,normalized growth,"S. cerevisiae deletion strains, locus YPL051W, strain arl3, stronger effect = lower value",0.76 (active)
same,normalized growth,"S. cerevisiae deletion strains, locus YPL078C, strain atp4, stronger effect = lower value",0.835 (active)
same,normalized growth,"S. cerevisiae deletion strains, locus YPL106C, strain sse1, stronger effect = lower value",0.802 (active)
same,normalized growth,"S. cerevisiae deletion strains, locus YPL240C, strain hsp82, stronger effect = lower value",0.981
same,normalized growth,"S. cerevisiae deletion strains, locus YPL241C, strain CIN2, stronger effect = lower value",1.01
same,normalized growth,"S. cerevisiae deletion strains, locus YPL256C, strain CLN2, stronger effect = lower value",0.95
same,normalized growth,"S. cerevisiae deletion strains, locus YPR119W, strain clb2, stronger effect = lower value",1.03
same,normalized growth,"S. cerevisiae deletion strains, locus YPR141C, strain kar3, stronger effect = lower value",1.02
same,normalized growth,"S. cerevisiae deletion strains, locus YPR163C, strain tif3, stronger effect = lower value",0.827 (active)
same,normalized growth,"S. cerevisiae deletion strains, locus YPR167C, strain met16, stronger effect = lower value",1.01
same,normalized growth,"S. cerevisiae deletion strains, strain wtn01, stronger effect = lower value",0.937
same,normalized growth,"S. cerevisiae strains, strain wild type, stronger effect = lower value",0.956
